Source: PubChem (several laboratories)
Mtb FBA inh = Mtb FBA enzyme inhibitors, primary screen, biochemical, fluorescence, strain H37Rv; hit rate 2.3% among 360,000; AID 588726, 2011; purified M. tuberculosis FBA, fluorescence read-out; inhibition, % at 1 µM;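 further: 0% = vehicle and 100% = reference inhibitor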
Target sequence (P9WQA3 whole entry, looked up): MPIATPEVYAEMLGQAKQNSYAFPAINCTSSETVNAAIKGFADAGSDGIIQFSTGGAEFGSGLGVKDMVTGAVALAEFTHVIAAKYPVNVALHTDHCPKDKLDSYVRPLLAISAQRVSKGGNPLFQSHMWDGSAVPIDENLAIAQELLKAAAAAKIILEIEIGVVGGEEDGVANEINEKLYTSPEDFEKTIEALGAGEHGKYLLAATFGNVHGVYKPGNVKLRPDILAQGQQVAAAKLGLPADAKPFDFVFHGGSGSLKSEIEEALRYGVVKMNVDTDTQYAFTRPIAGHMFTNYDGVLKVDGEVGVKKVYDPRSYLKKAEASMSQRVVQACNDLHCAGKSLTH
GDH-TPI counter-1 = GDH-TPI coupling enzyme inhibitors, primary screen, artefact control for M. tuberculosis FBA inhibitor project, biochemical, absorbance, full deck; GDH-TPI coupled enzyme counterscreen, NADH absorbance; inhibition, % at 4.8 µM; hit rate 1.2% among 360,000; in the data active means inhibition above about 30%;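 further: 0% = DMSO wells and 100% = wells lacking the enzyme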
FadD28 FP inh = inhibitors of FadD28 bisubstrate probe binding, primary screen, biochemical, fluorescence polarization, single point | Mycobacterium tuberculosis FadD28 fatty-acid-AMP ligase | hit rate 0.22% among 360,000 | inhibition, % at 12.5 µM; in the data active means inhibition above about 8.5%, passing the limit was not always enough
Rv3671c inh = Rv3671c serine protease inhibitors, primary screen, biochemical, fluorescence polarization, M. tuberculosis H37Rv; P9WHR9; inhibition, % at 5.96 µM; hit rate 0.048% among 320,000; AID 2606, 2010; in the data active means inhibition above about 38%;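 further: extracellular domain of Rv3671c used as enzyme; 0% = enzyme with DMSO and 100% = no enzyme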
Mtb BioA inh = M. tuberculosis BioA enzyme inhibitors, primary screen, biochemical, plate reader, single point, HTS; AID 602481, 2012; inhibition, % at 9.99 µM; 7,8-diaminopelargonic acid synthase BioA (Mycobacterium tuberculosis); purified M. tuberculosis BioA enzyme; hit rate 0.096% among 360,000; in the data active means inhibition above about 40%
Mtb FBA inh conf = M. tuberculosis aldolase blockers, biochemical, fluorescence, strain H37Rv, confirmation; shares compounds with Mtb FBA inh; purified M. tuberculosis FBA, fluorescence read-out; inhibition, % at 1 µM; hit rate 78% among 5,600; AID 651616, 2012;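 further: 0% = vehicle wells and 100% = reference inhibitor wells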
GDH-TPI counter-2 = GDH-TPI coupling enzyme inhibitors, artefact control for M. tuberculosis FBA inhibitor project, biochemical, fluorescence, high throughput. inhibition, % at 1 µM. hit rate 81% among 5,600. GDH-TPI coupled enzyme counterscreen. shares compounds with Mtb FBA inh. AID 652141, 2013; in the data active means inhibition above about 10%
* hit, by the source's call. Hits are enriched below; roughly 3% of the tested compounds scored in any of these assays. Unless noted, no stated cut-off is given here; in the data, active means inhibition above about 27%; inactive means the rest.

What do the screens show for `Cc1ccc(CNC(=O)CN(C(=O)C2(C)CC(=O)N=C3C=CC=CN32)c2ccccc2)cc1` (stereo unspecified)?
Mtb FBA inh: 74*; GDH-TPI counter-1: 2; FadD28 FP inh: -2; Rv3671c inh: 5; Mtb BioA inh: 0; Mtb FBA inh conf: -1; GDH-TPI counter-2: -2

Results for COc1ccccc1-c1cc(NC=O)c2ncc(-c3ccc(S(C)(=O)=O)cc3)n2c1 ?
Mtb FBA inh: 104*; GDH-TPI counter-1: 19; FadD28 FP inh: -6; Mtb BioA inh: -1; Mtb FBA inh conf: active; GDH-TPI counter-2: active

Results for CC=Cc1ccc2n(c1=O)C[C@H]1[C@H](CO)[C@@H](C(=O)NCCC)[C@@H]2N1C(=O)c1ccccc1 (mixture of isomers) ?
Mtb BioA inh: 0

Results for Cc1ccc(C2C3=C(CC(C)(C)CC3=O)Nc3onc(C)c32)cc1 (stereo unspecified) ?
Mtb FBA inh: 46*; GDH-TPI counter-1: 5; FadD28 FP inh: -2; Rv3671c inh: -1; Mtb FBA inh conf: 3; GDH-TPI counter-2: -1

What do the screens show for `COc1ccc(-c2cc(=O)c3cc(OC)ccc3o2)cc1`?
Mtb FBA inh: 26; GDH-TPI counter-1: 5; FadD28 FP inh: -2; Rv3671c inh: 0; Mtb BioA inh: 0

Results for Cc1ccc(S(=O)(=O)N[C@@H]2CC[C@H](CCNC(=O)c3ccccc3F)O[C@H]2CO)cc1 ?
Mtb BioA inh: 1

What do the screens show for `COc1ccc2c(C)c(CC(=O)N3C[C@H]4C[C@@H](C3)c3cccc(=O)n3C4)c(=O)oc2c1OC`?
Mtb FBA inh: 30*; GDH-TPI counter-1: 21; FadD28 FP inh: 1; Rv3671c inh: -4; Mtb BioA inh: -2; Mtb FBA inh conf: -1; GDH-TPI counter-2: 0

How did Cc1ccc(-n2nc(C)cc2NC(=O)COc2cc(C)cc3oc(=O)c4c(c23)CCC4)cc1 do in these assays?
Mtb FBA inh: 21; GDH-TPI counter-1: 16; FadD28 FP inh: -2; Rv3671c inh: 0; Mtb BioA inh: 0

What do the screens show for `CCC(=O)Nc1ccc2c(c1)nc1n2CCN(CCOC)C1`?
Mtb FBA inh: 33*; GDH-TPI counter-1: 3; Rv3671c inh: 4; Mtb BioA inh: -4; Mtb FBA inh conf: 1; GDH-TPI counter-2: -1

What do the screens show for `COc1ccc2c(c1)c1ncn(CCN3CCCC3)c(=O)c1n2C`?
Mtb FBA inh: 89*; GDH-TPI counter-1: -6; FadD28 FP inh: -4; Rv3671c inh: 6; Mtb BioA inh: 6; Mtb FBA inh conf: 90*; GDH-TPI counter-2: 74*

Results for Cc1noc(C)c1S(=O)(=O)N(C)C[C@H]1Oc2c(NC(=O)c3ccc(-c4nccs4)cc3)cccc2C(=O)N([C@H](C)CO)C[C@H]1C ?
Mtb BioA inh: 1

How did COc1cccc(CN2CC(C(=O)NCCc3cn4cccnc4n3)CCC2=O)c1 (stereo unspecified) do in these assays?
Mtb FBA inh: 47*; GDH-TPI counter-1: 3; FadD28 FP inh: -3; Mtb BioA inh: 1; Mtb FBA inh conf: 102*; GDH-TPI counter-2: 71*

Results for O=C(NCc1ccccc1)N(Cc1cc2cc3c(cc2[nH]c1=O)OCCO3)CC1CCCO1 (stereo unspecified) ?
Mtb FBA inh: 28*; GDH-TPI counter-1: 12; FadD28 FP inh: -3; Mtb BioA inh: -1; Mtb FBA inh conf: 54*; GDH-TPI counter-2: 52*

How did CCC(C)NC(=O)c1cc2c(=O)[nH]c3ccc(C)cc3c2s1 (stereo unspecified) do in these assays?
Mtb FBA inh: 70*; GDH-TPI counter-1: 24; FadD28 FP inh: -3; Rv3671c inh: -46; Mtb BioA inh: -2; Mtb FBA inh conf: 89*; GDH-TPI counter-2: 65*

How did COc1ccc(-c2cncc3nccn23)cc1OC do in these assays?
Mtb FBA inh: 6; GDH-TPI counter-1: 10; FadD28 FP inh: -4; Mtb BioA inh: 8

How did CCOc1ccc(C(C(=O)NC(C)(C)C)N(CCOC)C(=O)CCC(=O)Nc2ccccn2)cc1 (stereo unspecified) do in these assays?
Mtb FBA inh: 40*; GDH-TPI counter-1: -2; FadD28 FP inh: -3; Rv3671c inh: -2; Mtb BioA inh: 2; Mtb FBA inh conf: 60*; GDH-TPI counter-2: 53*

Results for CCN1C[C@]2(COC)CC[C@H](O)[C@]34C1[C@](O)([C@@H](OC)[C@H]23)[C@@]1(O)C[C@H](OC)[C@H]2C[C@@H]4[C@@H]1[C@H]2OC ?
Mtb FBA inh: 1; GDH-TPI counter-1: -10; FadD28 FP inh: -3; Rv3671c inh: -4; Mtb BioA inh: 0

How did Cn1c(NCCCO)nc2c(c1=O)C1(CCCCC1)Cc1ccccc1-2 do in these assays?
Mtb FBA inh: 65*; GDH-TPI counter-1: 15; FadD28 FP inh: -2; Rv3671c inh: -1; Mtb BioA inh: 1; Mtb FBA inh conf: 122*; GDH-TPI counter-2: 85*

How did O=C(NCc1ccco1)c1ccccc1O do in these assays?
Mtb FBA inh: 10; GDH-TPI counter-1: -6; FadD28 FP inh: -2; Mtb BioA inh: 2

Results for Cc1ccccc1CNC(=O)c1ccccc1NS(C)(=O)=O ?
Mtb FBA inh: 59*; GDH-TPI counter-1: 14; FadD28 FP inh: -1; Rv3671c inh: -10; Mtb FBA inh conf: 60*; GDH-TPI counter-2: 51*

How did Cc1cc(=O)oc2cc(NC(=S)NNC(=O)c3c(Cl)cnn3C)ccc12 do in these assays?
Mtb FBA inh: 83*; GDH-TPI counter-1: 35*; FadD28 FP inh: 0; Rv3671c inh: 1; Mtb BioA inh: -6; Mtb FBA inh conf: 43*; GDH-TPI counter-2: 28*

What do the screens show for `CCCn1nnc(NC(=S)NC(=O)c2cccs2)n1`?
Mtb FBA inh: 37*; GDH-TPI counter-1: 4; FadD28 FP inh: -4; Rv3671c inh: -4; Mtb BioA inh: -3; Mtb FBA inh conf: 39*; GDH-TPI counter-2: 25*

What do the screens show for `CCOc1ccc2[nH]c3c(NCCN(C)C)ncnc3c2c1`?
Mtb FBA inh: 16; GDH-TPI counter-1: -1; Rv3671c inh: -11; Mtb BioA inh: 0

What do the screens show for `O=C(Nc1cccc(-c2cn3ccccc3n2)c1)C1CC1`?
Mtb FBA inh: 36*; GDH-TPI counter-1: 14; FadD28 FP inh: -5; Rv3671c inh: -2; Mtb BioA inh: 1; Mtb FBA inh conf: 112*; GDH-TPI counter-2: 88*

What do the screens show for `O=C(COc1ccc2c3c(c(=O)oc2c1)CCCC3)NC(Cc1ccc(Cl)cc1)C(=O)O` (stereo unspecified)?
Mtb FBA inh: 67*; GDH-TPI counter-1: 15; FadD28 FP inh: -2; Rv3671c inh: -4; Mtb BioA inh: 0; Mtb FBA inh conf: 124*; GDH-TPI counter-2: 100*

Results for CN1[C@@H]2c3ccc(-c4ccncc4)c(=O)n3C[C@@H]2[C@@H](CO)[C@@H]1C(=O)NCCc1ccccc1 ?
Mtb BioA inh: 1

Results for C[C@@H]1CN([C@H](C)CO)C(=O)Cc2cc(NC(=O)c3ccncc3)ccc2O[C@H]1CN(C)C(=O)Nc1cccc2ccccc12 ?
Mtb BioA inh: -2

How did CN1c2ccc(Br)cc2[C@@H]2[C@@H](CCN2C(=O)Cc2ccccc2)[C@H]1CO do in these assays?
Mtb BioA inh: 6
